{"source": "PubChem BioAssay AID2284371", "about": "(EPA ToxCast)", "note": "Inconclusive results are not listed. Activity calls are given as the source filed them. Rule for the calls: active = hit-call score of the fitted dose curve at least 0.9, where 1 is the maximum; inconclusive = response in the unintended direction; inactive = score below 0.9."}
{"assay": "ATG_M_61_EcoTox2: Attagene TRANS-FACTORIAL EcoTox-2 HepG2 Assay for M61 Transcription Factor (Internal Marker)", "protocol": "ATG_EcoTox2 is a cell-based, multiplexed assay created by modifying the existing Attagene TRANS-FACTORIAL system to include a panel of nuclear receptors from some or all the following species: human (Homo sapiens), african clawed frog (Xenopus laevis), rainbow trout (Oncorhynchus mykiss), japanese medaka (Oryzias latipes), and zebrafish (Danio rerio). The ECOTOX2-FACTORIAL format uses HepG2, a human liver cell line, with measurements taken at 24 hours after chemical dosing in a 24-well plate. ATG_M_61_EcoTox2 is one of 29 assay components calculated in the ATG_EcoTox2 assay. It is designed to make measurements of mRNA induction, a form of inducible reporter, as detected with fluorescence intensity signals by Reverse transcription polymerase chain reaction (RT-PCR) and Capillary electrophoresis technology.The assay endpoint ATG_M_61_EcoTox2 was analyzed in the positive analysis fitting direction relative to DMSO as the negative control and baseline of activity. Using a type of inducible reporter, measures of mRNA for gain-of-signal activity can be used to understand the background control at the transcription factor-level as they relate to the gene. Furthermore, this assay endpoint can be referred to as a secondary readout, because this assay has produced multiple assay endpoints where this one serves a background control function. To generalize the intended target to other relatable targets, this assay endpoint is annotated to the background measurement intended target family, where the subfamily is internal marker.\nHuman liver HepG2 cells are transiently transfected with multiple reporter transcription units (MRTUs) in 6-well plates using FuGene 6 reagent (Roche; 3 ml FuGene/1 mg DNA). The MRTU constructs are regulated by a cis-regulating element (promoter). Each RTU expresses a GAL4-UAS that regulates the transcription of a nearby target reporter gene sequence. A major difference between the CIS and TRANS system is that in CIS activities of endogenous TFs are measured, whereas the TRANS assay evaluates changes in activities of exogenous, chimeric NR-Gal4 proteins. […] At the end of 24 hour incubation, total RNA was isolated using TriZol reagent (Invitrogen). The isolated RNA is then reverse-transcribed using oligo(dT) primer and Mo-MLV reverse transcriptase (Invitrogen) with DNAse I (Ambion) treatment for 30 min. The one-tenth of the produced cDNA was amplified by PCR using Taq DNA polymerase (Invitrogen) and two reporter sequence-specific primers. […] The fragments were purified using Qiaquick PCR columns (Qiagen), analyzed on an ABI 3130xL genetic analyzer (Applied Biosystems) with peak positions identified by using a set of X-rhodamine (ROX)-labeled MapMarker1000 molecular weight standards (BioVentures). […]"}
{"smiles": "O=S(=O)(O)C(F)(F)C(F)(F)C(F)(F)C(F)(F)C(F)(F)C(F)(F)F", "outcome": "inactive"}
{"smiles": "O=P(Oc1ccccc1)(Oc1ccccc1)Oc1ccccc1", "outcome": "inactive"}
{"smiles": "O=C(O)C(F)(F)C(F)(F)C(F)(F)C(F)(F)C(F)(F)C(F)(F)C(F)(F)F", "outcome": "inactive"}
{"smiles": "CCCCOCN(C(=O)CCl)c1c(CC)cccc1CC", "outcome": "inactive"}
